# Rows were chosen to be rich in hits. Some 19% of all compounds tested hit in one or more screens of this group.
# ELG1 repair inh: inhibitors of ELG1-dependent DNA repair in HEK293T cells; HEK293T ELG1-luciferase reporter, luminescence, 16 h; DNA damage induced by 5-fluorouridine; Potency, µM (titrated, usually from 46.1 µM), without a hit: top-dose activity change, negative = inhibition, actives largely listed as inhibitors; 330,000 tested, 2.3% active; note: potency is the fitted concentration of half-maximal effect; nearly all actives have a fitted effect of over 55% in size
#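 Luminescence from the luciferase reporter, measured 30 min after ONE-Glo reagent at room temperature, was the read-out. Beforehand, 2,000 cells per well were exposed for 16 hr at 37 °C to 5-fluorouridine together with compound or vehicle.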
# DT40 TDP1 CPT: growth inhibition of DT40 Tdp1-/-;hTDP1 cells with camptothecin (screen for TDP1 inhibitors) | chicken DT40 Tdp1-/-;hTDP1 cells + 20 nM CPT, ATP luminescence, 48 h | AID 686979 | Potency, µM (series often up to 46.2 µM), for the others: at the highest dose activity change, negative = growth inhibition, hits mostly inhibitors | 420,000 tested, 12% active; note: potency is the fitted concentration of half-maximal effect; nearly all actives have a fitted effect of over 55% in size
#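 Chicken DT40 Tdp1-/- cells stably complemented with human TDP1 were seeded at 400 cells/well in medium containing 20 nM camptothecin, exposed to pin-transferred compounds, and grown at 37 °C for at least 48 hr. Viability was read as ATP luminescence.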
# HT1080 IDH1KD tx: HT-1080 IDH1 knockdown cell toxicity (counter line); AID 686971; 360,000 tested, 2% active; Potency, µM (titrated, usually from 46.1 µM), for inactives: at the highest dose activity, negative = toxicity, hits mostly cytotoxic; HT-1080 IDH1 knockdown viability, ATP luminescence, 48 h;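 note: potency is the fitted concentration of half-maximal effect; 0% = DMSO wells and -100% = cell-free medium wells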
#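 Assay cells: HT-1080 with IDH1 knockdown, 750 per well, RPMI/5% FBS. Exposure: 48 h at 37 °C following 2 h pre-incubation. Read: CellTiter-Glo luminescence; fitted concentration-response, curve class assigned.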
# IL1B secr inh: inhibitors of inflammasome signaling (IL-1 beta secretion); THP-1 LPS/ATP IL-1B secretion, AlphaLISA, 16 h; stronger effect = lower value; activity change, % at 57.5 µM; 360,000 tested, 4.7% active; in the data active = activity change below about -50%; inconclusive = mostly about -30% to -49%
#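 Secreted IL-1B measured by AlphaLISA bead assay after 16 h compound exposure of THP-1 cells; compounds (final up to 57.5 uM) added 1 h before LPS (250 ng/mL) and ATP (1.25 mM) stimulation; lower signal means less secretion.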
# TDP1 cell noCPT: qHTS for Inhibitors of human tyrosyl-DNA phosphodiesterase 1 (TDP1): qHTS in cells in absence of CPT; 420,000 tested, 15% active; DT40 Tdp1-/- hTDP1 cells, no CPT, ATP luminescence, 48 h; Potency, µM (doses to about 46.2 µM), for inactives: top-dose activity change, negative = growth inhibition, actives largely listed as inhibitors; note: potency is the fitted concentration of half-maximal effect; nearly all actives have a fitted effect of over 55% in size
#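 Chicken DT40 Tdp1-/- cells complemented with human TDP1, screened without camptothecin (DMSO vehicle only), 400 cells/well. Compounds pin-transferred, cells incubated at 37 °C for at least 48 hr. Growth read as ATP-dependent luminescence (CellTiter-Glo, 30 min at RT).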
# HT1080NT lethal: kills 2HG-producing HT-1080-NT fibrosarcoma cells; AID 686970; Potency, µM (doses to about 46.1 µM), without a hit: at the highest dose activity, negative = less viability, most hits filed as cytotoxic; 360,000 tested, 1.6% active; HT-1080-NT fibrosarcoma viability, CellTiter-Glo ATP luminescence, 48 h;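 note: NT is the 2HG producing partner of a matched IDH1 knockdown line; potency is the fitted concentration of half-maximal effect; 0% = DMSO-treated cells and -100% = media-only wells without cells; nearly all actives have a fitted effect of over 55% in size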
#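 Compounds were tested in concentration-response format on HT-1080-NT cells for 48 hours at 37 degrees C. Cell viability came from CellTiter-Glo luminescence; curves were classified by r2, response magnitude and activity.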
# Numbers without * were called inactive; i = inactive; ? = inconclusive; / = not tested or not shown; [ ] = another dose, or the depositor's remark. Unless noted, calls come from the whole dose curve; as a rule, active = well fitted curve in the direction sought with a large enough effect; inconclusive = small, poorly fitted or top-dose-only effect, or another doubt; inactive = no such curve, though single readings can be large; an effect the other way counts as inactive or inconclusive. Unless noted, % is set by controls: 0 for no effect and ±100 for the full control effect.
SMILES,ELG1 repair inh,DT40 TDP1 CPT,HT1080 IDH1KD tx,IL1B secr inh,TDP1 cell noCPT,HT1080NT lethal
CNC(=O)[C@@H]1C[C@H](Sc2nc3ccccc3[nH]2)CN1Cc1cccc(C(F)(F)F)c1,/,-24.1%,/,/,-20.6%,/
COc1cc(-c2ccc(C)cc2)cc2c1OCCN(C(=O)CCn1ccc(C)n1)C2,/,-0.5%[9.04 µM],/,/,?,/
Cc1cc2oc3c(c(=O)c2cc1C)C(c1cccc(Br)c1)N(Cc1ccco1)C3=O (centres undefined),0.631µM*,?,?,-1.6,?,?
CCCN(CC)C(CC)C(=O)Nc1c(C)cccc1C (centres undefined),/,0.4%,/,/,-13.0%,/
COc1cc(NC(=O)N2CCC3(CC2)Nc2cc(F)ccc2-n2cccc23)cc(OC)c1OC,/,16.4µM*,/,/,25.9µM*,/
O=S(=O)(c1ccc2nc(Nc3ccc(F)cc3)ccc2c1)N1CCCC1,/,6.5%,/,/,-25.9%,/
COc1ccc(-c2nc3cc(C)c(Br)c(C)n3c2Cc2ccsc2)cc1OC,/,?,-7.4%,4.5,?,-8.3%
Cc1ccc(OCCCn2c(C3CC(=O)N(c4cccc(Cl)c4)C3)nc3ccccc32)c(C)c1 (centres undefined),/,-99.7%,/,/,9.2µM*,/
c1cc2c(cc1-c1cnc3n1CCC3)OCCO2,?,18.4µM*,?,-29.4,?,?
Cc1ccc(CNc2nc3cc(-c4ccccc4C)sc3c(=O)n2C)c(C)c1,/,?,?,-13.8,?,?
CCOC(=O)c1c(C)[nH]c(C)c1C(=O)COC(=O)[C@@H]1CCCN1S(=O)(=O)c1ccc(Cl)cc1,2.2%,14.6µM*,8.8%,-4.8,13µM*,-2.8%[9.24 µM]
CN(c1ccccc1)S(=O)(=O)c1cccc(NC(=O)CCNC(=O)c2ccc(Cl)cc2)c1,?,23.1µM*,-17.8%,-12.9,?,-10.9%
CCN(CC)C(=O)C1CCCN(c2ncnc3c2c(-c2ccccc2)cn3-c2cccc(C)c2)C1 (centres undefined),/,14.6µM*,/,/,?,/
COc1ccc(CCNc2ncnc3c2c(-c2ccccc2)cn3-c2cccc(Cl)c2)cc1OC,/,7.31µM*,/,/,9.2µM*,/
Cc1ccc(NC(=O)CC2Nc3ccccc3NC2=O)cc1C (centres undefined),/,-22.7%,/,/,-8.2%,/
COc1ccccc1NC(=O)C1=C(C)NC(SCC(=O)Nc2ccc(C(=O)O)cc2)=C(C#N)C1c1cccs1 (centres undefined),11.3%,8.1%,-10.1%,26.3,6.1%,-4.8%
COC(=O)N1CCC2(CCN(Cc3ccccc3)CC2)CC1,/,0.3%,/,/,-6.6%,/
O=C(c1ccc2c(=O)n(CCc3ccccc3)c(=O)[nH]c2c1)N1CCN(C(=O)c2ccco2)CC1,/,12.6µM*,21.1%,/,11.2µM*,9.7%
CCOC(=O)c1c(NC(=O)c2ccc(S(=O)(=O)N(CC(C)C)CC(C)C)cc2)sc2c1CCN(C(=O)OCC)C2,/,-33.6%,/,/,0.0073µM*,/
Cc1[nH]c2ccccc2c1C(=O)CSc1nccc(=O)[nH]1,9.1%,-10.4%,6.4%,19.0,11.3%,-0.4%
COc1ccc(C(=O)c2c(N)c(C(=O)Nc3ccccc3Cl)c3ccccn23)cc1,/,-14.9%,/,/,-6.5%,/
Cc1ccc(C(=O)/C=C/c2ccccc2[N+](=O)[O-])cc1,?,?,?,-57.2*,18.4µM*,?
COCCNS(=O)(=O)c1cc(OC)ccc1OC,4.8%,4.7%,9.2%,-2.5,-7.0%,2.9%

# Screening data: PubChem, National Center for Advancing Translational Sciences (NCATS)
